Measurements: PubChem BioAssay (NCI)
Compounds without any hit were thinned out: in the full panel of roughly 83,000, 20% have a hit.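 Compound tested at a single concentration for 48 hours in 96-well plates; a percent growth value below 10 was scored as active.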 Values without a mark were called inactive. Activity calls are given as the source filed them.

Columns and labels:
Assay in all cases: NCI-60 one-dose screen, 48 h (100 = growth as untreated, 0 = no growth, -100 = all killed)
Settings in all cases: 10 µM unless noted
NCI-H23 lung = tested on: NCI-H23 lung
NCI-H226 lung = tested on: NCI-H226 lung
NCI-H322M lung = tested on: NCI-H322M lung
HOP-62 NSCLC = tested on: HOP-62 NSCLC
NCI-H460 lung = tested on: NCI-H460 lung
HOP-92 NSCLC = tested on: HOP-92 NSCLC
NCI-H522 lung = tested on: NCI-H522 lung
A549/ATCC NSCLC = tested on: A549/ATCC NSCLC
786-0 renal = tested on: 786-0 renal
COLO 205 colon = tested on: COLO 205 colon

Row | Structure (SMILES) | growth (NCI-H23 lung) [%] | growth (NCI-H226 lung) [%] | growth (NCI-H322M lung) [%] | growth (HOP-62 NSCLC) [%] | growth (NCI-H460 lung) [%] | growth (HOP-92 NSCLC) [%] | growth (NCI-H522 lung) | growth (A549/ATCC NSCLC) [%] | growth (786-0 renal) [%] | growth (COLO 205 colon)
1 | O=C1/C(=C\c2ccc(Br)o2)SC(=S)N1CCc1ccc(O)cc1 | 49.7 | 97.3 | 88.3 | 83.5 | 107 | 55.3 | 37.8% | 100 | 78.7 | 97.8%
2 | Cc1cc2nc3c4cc([N+](=O)[O-])cc([N+](=O)[O-])c4n(CCN(C)C)c3nc2cc1C | 77.7 | 84.1 | 72.2 | 64.7 | 65.4 | 80.7 | 70.6% | 73.5 | 80.4 | 71.1%
3 | Clc1cc(Cl)cc(Nc2ccc3c(OCCCN4CCOCC4)cccc3n2)c1 | 77 | 26.6 | 45.1 | 57.4 | 13.1 | 37.3 | 5.16% (active) | 25.6 | 54 | -53.4% (active)
4 | Nc1ncnc2nc(Br)[nH]c12 | 92.7 | 85.9 | 108 | 98 | 106 | 94.7 | 85.9% | 77.1 | 95.1 | 103%
5 | O=C1c2ccccc2NC(c2cn(-c3ccccc3)nc2-c2cccnc2)N1Cc1ccccc1 (stereo not given) | 92.3 | 109 | 93 | 111 | 108 | 93.4 | 78.4% | 102 | 89.9 | 121%
6 | C/C(=C(/c1ccccc1)c1ccc(N2C(=O)c3cccc4c(NCc5ccccc5)ccc(c34)C2=O)cc1)c1ccccc1 | 89.8 | 89.1 | 97.6 | 100 | 99.8 | 89 | 93.1% | 92.6 | 103 | 112%
7 | NS(=O)(=O)c1ccc(CCNC(=O)/C=C/c2ccc(Cl)cc2)cc1 | 107 | 107 | 107 | 97.5 | 98 | 100 | 89.8% | 95.9 | 102 | 110%
8 | Nc1c2c(nc3ccc(Cl)cc13)CC(c1ccc(O)cc1)CC2=O (stereo not given) | 61.2 | 90.5 | 56.2 | 56.4 | 23.2 | 88.4 | 43.6% | 59.5 | 57.5 | 123%
9 | COc1ccc(-c2n[nH]nc2-c2cc3ccccc3s2)cc1O | 27.9 | 51.6 | 58.8 | 24.1 | 10.1 | 49.9 | -5.47% (active) | 15 | 33.6 | 51.4%
10 | CCCCC(=O)OC1CCCCC1C (stereo not given) | 97.3 | 79.1 | 111 | 98.9 | 104 | 77.6 | 83% | 72.3 | 92.4 | 100%
11 | COC(=O)c1cc(=O)nc(N/N=C/c2ccc(C)cc2)s1 | 107 | 98.5 | 108 | 98.6 | 106 | 66.4 | 91.9% | 101 | 103 | 114%
12 | O=c1[nH]c(=S)[nH]c2nc[nH]c12 | 88.6 | 99.8 | 118 | 86.9 | 112 | 108 | 100% | 99.1 | 91.6 | 123%
13 | O=c1c(CNc2ccc(S(=O)(=O)Nc3ncccn3)cc2)coc2ccccc12 | 102 | 103 | 97.1 | 93 | 105 | 102 | 89.7% | 93.5 | 102 | 105%
14 | CC(C)/C=C/CC[C@](C)(O)[C@H]1CC[C@]2(C)[C@@H]1CC[C@@H]1[C@@]3(C)C/C(=C/c4cccc(C(F)(F)F)c4)C(=O)C(C)(C)[C@@H]3CC[C@]12C | 96.3 | 94.9 | 105 | 103 | 98.6 | 92.7 | 96.2% | 85 | 101 | 113%
